Values joined by “and” are separate entries in the source; they are usually repeats but may differ in a detail not shown here. Equal entries are not always repeated. About 83,000 compounds went through this panel and 20% of them were active in at least one assay; those are over-represented in the sample as a whole.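 Percent growth is the endpoint: 0 to 100 indicates growth inhibition (40 means 60% inhibition), 0 means no net growth, and negative values indicate cell death.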 Unmarked numbers belong to inactive results. Active and inactive are the calls of the source.
The compounds below were run on A549/ATCC NSCLC (assay: NCI-60 one-dose screen, 48 h (100 = growth as untreated, 0 = no growth, -100 = all killed)). Conditions: 10 µM unless noted.
Procedure: Growth inhibition of the A549/ATCC human Non-Small Cell Lung tumor cell line is measured as a screen for anti-cancer activity. Cells are grown in 96 well plates and exposed to the test compound for 48 hours. Compounds are tested at a single concentration, which is 10^-5 M for most compounds. The reported endpoint is percent growth (GI% or GIPRCNT), where numbers from 0 - 100% represent growth inhibition, and numbers from -100% - 0 represent cell death. For example, a value of 40 represents 60% growth inhibition. A value of 0 means no net growth occurred over the course of the experiment. A value of -40 indicates 40% of cells at the beginning of the experiment died by the end of the experiment. A value of -100 means all cells are dead at the end of the experiment.
NCI-60 Human Tumor Cell Lines Screen was performed using the standard one-dose NCI protocol, which is described in more detail at https://dtp.cancer.gov/discovery_development/nci-60/default.htm.
Compounds with GIPRCNT values below 10 were considered active. Activity score was based on GIPRCNT using the following formula: […]
Score is 0 for GIPRCNT values of 100 or above, 50 for GIPRCNT values of 0, and 100 for GIPRCNT values of -100.

SMILES | growth
O=[N+]([O-])c1ccc(NC(c2ccccc2)c2ccc3cccnc3c2O)cc1 (stereo not given) | 13.8%
CS(=O)(=O)c1nsc(N)n1 | 87.7%
OCCSc1ccc(Cl)cc1 | 104% and 97%
CC(C)(C)OC(=O)CC1(O)CCCCC1 | 109%
CCC(=O)Oc1ccc(OCc2ccccc2)cc1 | 99.7% and 102%
O=C1c2cccnc2-c2ncccc21 | 97.7% [100 µM]
O=C(O)c1cc(=O)[nH]c(=O)[nH]1 | 98.3%
COc1cc([C@@H]2c3cc4c(cc3[C@H](O)[C@H]3COC(=O)[C@@H]23)OCO4)cc(OC)c1OC | 12.3% and 21.2%
O=[N+]([O-])c1cccc2ccc(N/N=C/c3ccccc3O)nc12 | 97.3% and 90.9%
Cc1cc(-c2ccc(N=Nc3c(C)nn(-c4ccc(S(=O)(=O)O)cc4)c3O)c(C)c2)ccc1N=Nc1ccc(O)c(C(=O)O)c1 | 104%
O=P(O)(O)OC1C(OP(=O)(O)O)C(OP(=O)(O)O)C(OP(=O)(O)O)C(OP(=O)(O)O)C1OP(=O)(O)O.[Cu+2] (stereo not given) | 64.1%
CCOC(=O)c1ccncc1 | 104%
Cc1ccc([N+](=O)[O-])cc1Br | 77.6%
Nc1ccc(Cl)c(S(=O)(=O)O)c1 | 106%
CCc1ccccc1-n1[nH]c(C)c(C=N)c1=O | 126%
CCOC(=O)CN1CCC(C(=O)OCC)CC1 | 103%
CCNC1=CC(=O)c2ncccc2C1=O | -54.8% (active)
CC(C)(C)OC(=O)NCCc1ccc(N)cc1 | 91%
Nc1ccccc1SC1CC(=O)N(c2ccc(I)cc2)C1=O (stereo not given) | 87.1%
N#Cc1c(N)nc2c(c(-c3ccc(Cl)cc3)nn2-c2ccccc2)c1C#N | 94.9% [100 µM]

SMILES | growth
Oc1cccnc1CN1CCOCC1 | 102% and 96.5%
COC(=O)C(Cc1cn(C(C)=O)c2ccccc12)P(=O)(OC)OC (stereo not given) | 106%
O=C1C=CC(n2cc(F)c(=O)[nH]c2=O)O1 (stereo not given) | 50.7%
CCN(CC)C(=S)SCCO | 99.3%
O=c1[nH]c(=O)c2[nH]c(=O)[nH]c2[nH]1 | 104%
COc1cc(NCCCCCNC(C)C)c2ncccc2c1 | 101% and 94.7%
Cc1cc(Cl)nc(Nc2ccccc2)n1 | 104%
CCOCCC(=O)O | 115%
COc1ccc(/C=C/C(=O)O)cc1OC | 99.7% and 104%
Nc1c(S(=O)(=O)O)cc(Br)c2c1C(=O)c1ccccc1C2=O | 104%
S=c1nn[nH]n1C1CCCCC1 | 106%
OCCCc1ccccc1 | 99.8%
CC1=CC(=O)C=CC1=Nc1ccc(N(C)C)cc1 | 101% and 58.7%
CCC(C)(O)CCC(C)(O)CC (stereo not given) | 106%
O=c1[nH]c(=O)n(C2OC(CO)C(O)C2O)cc1I (stereo not given) | 96.3% and 100%
O=C(c1ccc(Cl)cc1)C1C(c2ccccc2)C1[N+](=O)[O-] (stereo not given) | 98.6%
O=C(O)Cc1cc(=O)[nH]n(-c2ccccc2)c1=O | 95.6%
CCOC(=O)c1ccc(C(=N)N)cc1 | 107%
CCOC(=O)C1=CC(=O)CC(C)(C)O1 | 119% and 81.9%
C/C(=C\c1ccccc1)C(O)C(=O)c1nc2ccc([N+](=O)[O-])cc2[nH]c1=O (stereo not given) | 85.7%

From PubChem BioAssay (NCI)
